High-throughput results (PubChem BioAssay)
p53 reactivation = qHTS assay for re-activators of p53 using a Luc reporter; AID 504706, 2011; Potency, µM (highest dose often 92.2 µM), actives largely listed as activators; hit rate 0.063% among 320,000; H1299 p53-A138V BP100-luciferase reporter, luminescence, 24 h; note: nearly all actives have a fitted effect of over 45% in size
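p53-null H1299 cells stably carrying temperature-sensitive p53-A138V and a BP100-luciferase reporter were pinned with compounds (4-point, 1:5 series) and held 24 hrs at 37 deg C. Luminescence was read 10 min after detection reagent.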
uPA generation = qHTS for Inhibitors of Cell Surface uPA Generation. cell surface uPA generation assay, qHTS. Potency, µM (highest dose often 38.3 µM), hits mostly inhibitors. hit rate 0.31% among 330,000. AID 540303, 2011; active = well fitted inhibition curve with a large enough effect; inconclusive = small, poorly fitted or top-dose-only effect; inactive = no such curve, though single readings can be large or run the other way; tested in mouse RAW 264.7 cells; note: nearly all actives have a fitted effect of over 55% in size
KCNH2 WT inh = qHTS for Inhibitors of KCHN2 3.1: Wildtype qHTS; U2OS, BacMam KCNH2, thallium flux FluxOr; stronger effect = lower value; activity change, % at 1.84 µM; hit rate 0.37% among 340,000; AID 720551, 2013;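 active = maximum activity change below -70%; inconclusive = maximum activity change between -70% and -50%; inactive = maximum activity change above -50%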
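U2OS cells were transduced with wild-type KCNH2 virus (2.03 x 10^8 / mL) for 4 h at room temperature, then cultured overnight at 37 C. Thallium flux was read with FluxOr dye. Rate constants were normalized to DMSO controls.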
KCNH2 3.1 inh = qHTS for Inhibitors of KCHN2 3.1: Mutant qHTS. U2OS KCNH2 3.1, thallium flux FluxOr; stronger effect = lower value. hit rate 0.95% among 340,000. Potassium voltage-gated channel subfamily H member 2, brain isoform KCNH2 3.1 (human). activity change, % (tested at about 1.8 µM);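 active = maximum activity change below -70%; inconclusive = maximum activity change from -70% to -50%; inactive = maximum activity change above -50%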;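 note: thallium influx rate constant from kinetic fluorescence after stimulation buffer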
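Virally transduced U2OS (3.1 isoform, 4 h infection in dark at RT) → overnight 37 C → FluxOr + Red40 in HBSS/HEPES, 45 min → stimulation buffer, 2 min kinetic read → rate constant vs DMSO controls.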
Mm-Cpn inhibitor = Inhibitors of TCP-1 ring complex (TRiC) of Methanococcus maripaludis (MmCpn): qHTS | Potency, µM (titrated, usually from 76.9 µM), actives largely listed as inhibitors | AID 504842, 2011 | Chaperonin Mm-Cpn (Methanococcus maripaludis) | hit rate 0.031% among 330,000 | purified Mm-Cpn ATPase, ADP Transcreener TR-FRET; note: nearly all actives have a fitted effect of over 80% in size
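Eu-cryptate anti-ADP/ADP-d2 competition gives a ratio inversely related to ADP. Enzyme at 25 nM was pre-exposed to compound for 10 min, then given 10 uM ATP for 30 min, 37°C throughout.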
ASM inhibitor = Inhibitors of Secretory Acid Sphingomyelinase (S-ASM): qHTS | Sphingomyelin phosphodiesterase (Homo sapiens), P17405 | placental ASM, HMU-PC fluorogenic substrate, 60 min | Potency, µM (doses to about 57.5 µM), usual class: inhibitors | hit rate 0.006% among 340,000 | AID 504937, 2011
Target sequence (P17405 47-631 limits assumed): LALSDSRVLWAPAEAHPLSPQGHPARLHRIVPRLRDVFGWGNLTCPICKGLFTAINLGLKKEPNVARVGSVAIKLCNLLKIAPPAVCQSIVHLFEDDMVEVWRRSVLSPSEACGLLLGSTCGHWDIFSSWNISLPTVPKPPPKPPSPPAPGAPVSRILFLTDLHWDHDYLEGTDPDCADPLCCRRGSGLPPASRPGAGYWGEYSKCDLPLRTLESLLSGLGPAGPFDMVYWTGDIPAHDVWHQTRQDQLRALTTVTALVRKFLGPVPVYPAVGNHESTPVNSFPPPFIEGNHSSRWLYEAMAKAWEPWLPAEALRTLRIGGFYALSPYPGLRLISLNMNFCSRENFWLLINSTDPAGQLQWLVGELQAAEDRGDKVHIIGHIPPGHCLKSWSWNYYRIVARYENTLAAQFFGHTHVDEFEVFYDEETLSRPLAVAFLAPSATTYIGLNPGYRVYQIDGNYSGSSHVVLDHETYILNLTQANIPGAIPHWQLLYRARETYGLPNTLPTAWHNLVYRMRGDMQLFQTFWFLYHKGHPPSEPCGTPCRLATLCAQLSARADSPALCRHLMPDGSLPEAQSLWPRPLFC
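Human placenta-derived ASM enzyme was preincubated with compound for 10 minutes at room temperature, then given fluorogenic substrate HMU-PC0 (9 uM final) for 60 minutes at 37 °C; a pH 10 stop preceded fluorescence reading at Ex 386/Em 447 nm.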
Large screens that a line does not name were inactive. Shown are actives, neighbours in structure and some others; about 1.4% of the full set was active somewhere. Unless noted, calls come from the whole dose curve; as a rule, active = well fitted curve in the direction sought with a large enough effect; inconclusive = small, poorly fitted or top-dose-only effect, or another doubt; inactive = no such curve, though single readings can be large; an effect the other way counts as inactive or inconclusive.

CCCCn1c(=N)n(CCOc2ccc(C)cc2)c2ccccc21	KCNH2 WT inh -128, KCNH2 3.1 inh -111
O=C1OCCN1CCNCc1cn(-c2ccc(F)cc2)nc1-c1ccccc1Cl	KCNH2 WT inh -149.9
COc1cc(C)c(NC(=O)COc2cccc3c2OC(C)(C)C3)cc1OC	uPA generation inconclusive
Cc1cc([N+](=O)[O-])ccc1NC(=O)CN1CCN(Cc2ccccc2)CC1	KCNH2 3.1 inh -81.3
COC(=O)C1=CN(c2ccc(OC)cc2)C=C(C(=O)OC)C1c1ccc([N+](=O)[O-])cc1	KCNH2 3.1 inh -73.0
O=c1c2ccccc2[nH]c(=S)n1CCCN1CCC(Cc2ccccc2)CC1	KCNH2 3.1 inh -76
N#CCCN1CCN(CCC#N)C1=S	none (no result: p53 reactivation, KCNH2 3.1 inh, Mm-Cpn inhibitor)
CCN(CC)S(=O)(=O)c1cccc(C(=O)Nc2ccc(C#N)cc2)c1	KCNH2 3.1 inh -76
COc1cc(NCCCn2cnc(C(=O)Nc3ccc(C)c(C)c3)n2)cc(OC)c1OC	none (no result: p53 reactivation, Mm-Cpn inhibitor)
O=C(Cc1ccccc1)NCC(=O)N1CCN(c2ccc(F)cc2)CC1	none (no result: p53 reactivation, uPA generation, Mm-Cpn inhibitor, ASM inhibitor)
Cc1ccccc1NC(=S)NNc1ncc(C(F)(F)F)cc1Cl	Mm-Cpn inhibitor 50.1µM
O=C(NCc1nc2ccccc2[nH]1)C1=C[C@@H](c2ccccc2)C[C@@H](OCCCCO)O1	none (no result: Mm-Cpn inhibitor)
Cc1nn(-c2nc3ccccc3s2)c(C)c1Oc1ccccc1O	p53 reactivation 13µM
COc1ccc(C(=O)N/N=C/c2ccc(OC)c(COc3ccc(F)cc3)c2)cc1	none
Cc1ccc(/C=N/Nc2cc(C)nc(NCc3ccccc3)n2)cc1	KCNH2 3.1 inh -80, ASM inhibitor inconclusive
CCCCn1c(N)c(N(CC)C(=O)COc2ccc(C#N)cc2)c(=O)[nH]c1=O	none
CN(C)S(=O)(=O)c1cc(C(=O)Nc2ccccc2C(=O)NC2CC2)ccc1Cl	p53 reactivation inconclusive, Mm-Cpn inhibitor inconclusive
COc1ccccc1C(=O)Nc1ccnn1C1CCN(C/C=C/c2ccccc2)CC1	KCNH2 WT inh -121, KCNH2 3.1 inh -107
COC(=O)c1ccc([C@H]2CC(=O)O2)cc1	uPA generation 4.5µM
CC1CC(C)CN(CCOc2ccc(Br)cc2)C1 (stereo not given)	KCNH2 3.1 inh -96
N#CC(OC(=O)c1ccccc1)c1ccccc1 (stereo not given)	none (no result: p53 reactivation, Mm-Cpn inhibitor)
O=C(NCCCn1ccnc1)/C(=C\c1ccc(Br)cc1)NC(=O)c1ccccc1	KCNH2 WT inh -125, KCNH2 3.1 inh -104
CCOC(=O)C1CCN(C(=O)c2c(-c3ccccc3)noc2C)CC1	KCNH2 3.1 inh -75 (no result: uPA generation)
Cc1cc(NC(=O)c2ccc(C)c(C)c2)no1	uPA generation inconclusive (no result: p53 reactivation)
C#CCCOC(=O)N1C2=NC(C(=O)OC)=C(C(=O)OC)[C@@H]3N(Cc4ccccc4)c4ccccc4[C@]23C[C@H]1C(=O)OC	uPA generation inconclusive, KCNH2 3.1 inh -135.7
Cc1nc(C(=O)Nc2ccc(Cl)cc2)sc1C1(C)CC(c2cccc([N+](=O)[O-])c2)=NO1 (stereo not given)	none (no result: p53 reactivation, Mm-Cpn inhibitor)
Cc1ccc(C)c(C2=NNC(=O)CC2)c1	none (no result: p53 reactivation, Mm-Cpn inhibitor)
COc1ccc2cc(C3=CC(=O)CC(C)(C)C3=O)ccc2c1	none (no result: p53 reactivation, uPA generation, Mm-Cpn inhibitor, ASM inhibitor)
OC(CN1CC=C(/C=C/c2ccc(Br)cc2)CC1)c1ccccc1 (stereo not given)	KCNH2 3.1 inh -93 (no result: p53 reactivation)
COc1ccccc1NC(=O)CSCc1ccc([N+](=O)[O-])cc1	KCNH2 WT inh -149.2, KCNH2 3.1 inh -198.8
O=C(NC1CCS(=O)(=O)C1)c1cccc(Br)c1 (stereo not given)	none
CCCCOCCOC(=O)C1OC1(C)c1ccccc1 (stereo not given)	none (no result: p53 reactivation, uPA generation, Mm-Cpn inhibitor, ASM inhibitor)
Cc1cc(C)nc(SCc2ccc(C(=O)NN=C3C4CC5CC(C4)CC3C5)cc2)n1	none
CCn1c(SC)nnc1C1CCN(CC(=O)Nc2ccccc2N2CCOCC2)CC1	none
O=C(NCCCN1CCOCC1)c1cc(S(=O)(=O)N2CCCCC2)ccc1Cl	none (no result: p53 reactivation, uPA generation, Mm-Cpn inhibitor, ASM inhibitor)
CCCn1c(SCC(=O)N(C)C2CCCCC2)n[nH]c1=O	none (no result: p53 reactivation, uPA generation, Mm-Cpn inhibitor, ASM inhibitor)
COc1ccc(CNCCCn2cnc(C(=O)Nc3ccc(C)c(C)c3)n2)cc1	KCNH2 3.1 inh -86 (no result: p53 reactivation, Mm-Cpn inhibitor)
O=C(CCc1c[nH]c2ccccc12)OCC(=O)N1CCN(S(=O)(=O)c2ccccc2)CC1	KCNH2 WT inh -101
C/C=C/c1ccc(OCC(=O)Nc2cc(Cl)ccc2-n2cncn2)c(OC)c1	none
COc1ccccc1NC(=O)Cn1cc(C#N)c2ccccc21	KCNH2 WT inh -254.2 (no result: uPA generation)
O=C1N2CCSC2=NC1(Nc1ccccn1)C(F)(F)F (stereo not given)	none
O=C(c1cc(COc2c(F)cccc2F)on1)N1CCN(C2CCCCC2)CC1	KCNH2 3.1 inh -81
O=C(COC(=O)c1cccc(S(=O)(=O)N2CCCC2)c1)Nc1cccc(Br)c1	none (no result: p53 reactivation, uPA generation, Mm-Cpn inhibitor, ASM inhibitor)
COc1ccc(C)cc1NC(=O)Nc1ccccc1	KCNH2 WT inh -137, KCNH2 3.1 inh -135
C[C@@H]1CN([C@@H](C)CO)S(=O)(=O)c2ccc(Br)cc2O[C@H]1CN(C)C(=O)c1ccncc1	none (no result: p53 reactivation, uPA generation, Mm-Cpn inhibitor, ASM inhibitor)
CN(C)c1ccc(N2C(=NC(=O)CCC3CCCC3)SC3CS(=O)(=O)CC32)cc1 (stereo not given)	KCNH2 WT inh -281
Cc1ccccc1/C=N/Nc1nc2ccccc2[nH]1	none
CC1C(=O)N(Cc2cn(Cc3ccco3)nn2)CCS(=O)(=O)N1Cc1ccc(-c2ccncc2)cc1 (stereo not given)	none (no result: p53 reactivation, uPA generation, Mm-Cpn inhibitor, ASM inhibitor)
COc1ccc(CCNC(=O)c2ccc3c(c2)S(=O)(=O)N=C2CCCCCN23)cc1OC	none (no result: p53 reactivation, uPA generation, Mm-Cpn inhibitor, ASM inhibitor)
